Measured potencies and affinities stand elsewhere.
System: Staphylococcus aureus
Settings: Concentration 32 ug.mL-1;; ASSAY_TEST Inhibition of Bacterial Growth; detection method Absorption (OD600); MEDIA CAMHB; plate type 384well; NBS; CORNING #3640; time 18 hr

Row | SMILES | Inhibition [%]
1 | COc1cccc(C(=O)CSc2nnc3c(=O)n(-c4ccc(F)cc4)ccn23)c1 | 4.06
2 | COc1cccc(-n2ccn3c(SCc4ccc(F)cc4)nnc3c2=O)c1 | 5.89
3 | Cc1ccc(NC(=O)Cn2nc3c(SC4CCCCC4)nccn3c2=O)c(Br)c1 | 0.51
4 | CC(C)c1ccc(Cn2c(=O)c3sccc3n3c(SCc4cccc(C(F)(F)F)c4)nnc23)cc1 | 11.56
5 | COc1cc(-c2nnc3c(=O)n(Cc4ccc(Cl)cc4)ccn23)cc(OC)c1OC | 11.84
6 | COc1ccc(C(=O)CSc2nnc3c(=O)n(-c4cccc(OC)c4)ccn23)cc1 | 14.49
7 | CC(C)NC(=O)CCn1c(=O)c2cc(Cl)ccc2n2c(=O)n(CC#N)nc12 | 0.39
8 | COc1cccc(C(=O)Cn2nc3n(CCC(C)C)c(=O)c4sccc4n3c2=O)c1 | -4.77
9 | O=c1n(Cc2nc(-c3ccc(OC(F)(F)F)cc3)no2)nc2ccc(-c3ccccc3)nn12 | -0.65
10 | COc1ccc(NC(=O)Cn2nc3c(N4CCOCC4)nccn3c2=O)c(OC)c1 | 14.25
11 | Cc1ccc(NC(=O)Cn2nc3c(Sc4ccccc4)nc4ccccc4n3c2=O)cc1C | -2.53
12 | Cc1ccc(Oc2nc3ccccc3n3c(=O)n(CC(=O)Nc4ccccc4C(F)(F)F)nc23)cc1 | 11.78
13 | COc1ccc(NC(=O)c2ccc3nn(CC(=O)N4CCN(c5ccccc5)CC4)c(=O)n3c2)cc1 | 2.28
14 | CCc1ccccc1Sc1nccn2c(=O)n(CC(=O)Nc3ccc(Br)cc3)nc12 | -9.89
15 | CCCCn1c(=O)c2sccc2n2c(SCc3cccc(C(F)(F)F)c3)nnc12 | -1.51
16 | CCc1ccccc1Sc1nccn2c(=O)n(CC(=O)Nc3ccc(C)cc3C)nc12 | 10.48
17 | CCCN(C)c1nccn2c(=O)n(CC(=O)Nc3cccc(SC)c3)nc12 | 12.22
18 | CCC(Sc1nnc2c(=O)n(-c3cccc(OC)c3)ccn12)C(=O)Nc1cc(OC)ccc1OC (stereo not given) | -1.04
19 | Cc1cc(C)cc(Nc2nc(C)cc3nn(CC(=O)NCc4ccco4)c(=O)n23)c1 | 4.89
20 | Cc1ccc(Sc2ccc3nn(CC(=O)Nc4ccc(F)c(Cl)c4)c(=O)n3n2)cc1 | 7.06

Row | SMILES | Inhibition [%]
21 | Cc1ccc(Oc2nccn3c(=O)n(CC(=O)Nc4ccc(C)cc4Br)nc23)cc1 | 4.05
22 | N#Cc1ccc(NC(=O)Cn2nc3c(SCc4ccc(Cl)cc4)nccn3c2=O)cc1 | 9.38
23 | Cc1cccc(C)c1NC(=O)Cn1nc2c(Sc3ccccc3)nccn2c1=O | -0.19
24 | CCOC(=O)c1ccc(NC(=O)Cn2nc3c4cc(-c5ccc(C)c(C)c5)nn4ccn3c2=O)cc1 | 3.76
25 | COc1ccc(NC(=O)CSc2nnc3ccc(C(=O)Nc4cccc(F)c4)cn23)cc1 | 8.78
26 | CC(C)CCn1c(=O)c2sccc2n2c(=O)n(Cc3ccccc3Cl)nc12 | 8.43
27 | Cc1ccc(NC(=O)Cn2nc3c(Sc4cccc(F)c4)nccn3c2=O)cc1F | 12.19
28 | O=C(Cn1nc2c(N3CCOCC3)nccn2c1=O)NCc1cc(F)cc(F)c1 | 7.03
29 | CCc1nnc2c(SCC(=O)Nc3ccc4c(c3)OCCO4)nc3ccccc3n12 | -7.96
30 | COc1ccc(NC(=O)Cn2nc3nc(N4CCOCC4)ccn3c2=O)cc1Cl | 7.8
31 | O=C(Cn1nc2c(N3CCOCC3)nccn2c1=O)NCc1ccc(F)cc1 | 19.72
32 | COc1cccc(CN(c2cc(F)cc(F)c2)S(=O)(=O)c2ccc3nnc(C)n3c2)c1 | 7.94
33 | CCC(C)NC(=O)c1ccc2c(=O)n(C3CC3)c3nn(CC(=O)NC(C)C)c(=O)n3c2c1 (stereo not given) | 10.01
34 | Cc1cccc(Oc2nc3ccccc3n3c(=O)n(CC(=O)Nc4cccc(C#N)c4)nc23)c1C | -4.2
35 | Cc1ccc(-c2ccc3nn(Cc4ccc(N5CCCC5=O)cc4)c(=O)n3n2)cc1 | 5.05
36 | COc1cccc(Sc2nc3ccccc3n3c(=O)n(CC(=O)Nc4c(C)cc(C)cc4C)nc23)c1 | 1.84
37 | Cc1ccc(NC(=O)Cn2nc3c4cc(-c5ccc(C)c(C)c5)nn4ccn3c2=O)c(C)c1 | -8.87
38 | O=C(Cn1nc2ccc(-c3ccccc3)nn2c1=O)Nc1ccc(F)cc1 | 1.63
39 | CCN(C(=O)CSc1nnc2c3cc(-c4ccc(OC)cc4)nn3ccn12)c1ccccc1 | 5.44
40 | Cc1ccccc1-c1noc(Cn2nc3ccc(-c4ccccc4)nn3c2=O)n1 | -12.29

System: Escherichia coli
Settings: Concentration 32 ug.mL-1;; ASSAY_TEST Inhibition of Bacterial Growth; detection method Absorption (OD600); MEDIA CAMHB; plate type 384well; NBS; CORNING #3640; time 18 hr

Row | SMILES | Inhibition [%]
41 | COc1cccc(C(=O)CSc2nnc3c(=O)n(-c4ccc(F)cc4)ccn23)c1 | 2.2
42 | COc1cccc(-n2ccn3c(SCc4ccc(F)cc4)nnc3c2=O)c1 | -10.24
43 | Cc1ccc(NC(=O)Cn2nc3c(SC4CCCCC4)nccn3c2=O)c(Br)c1 | -5.93
44 | CC(C)c1ccc(Cn2c(=O)c3sccc3n3c(SCc4cccc(C(F)(F)F)c4)nnc23)cc1 | 1.07
45 | COc1cc(-c2nnc3c(=O)n(Cc4ccc(Cl)cc4)ccn23)cc(OC)c1OC | -0.28
46 | COc1ccc(C(=O)CSc2nnc3c(=O)n(-c4cccc(OC)c4)ccn23)cc1 | -2.33
47 | CC(C)NC(=O)CCn1c(=O)c2cc(Cl)ccc2n2c(=O)n(CC#N)nc12 | -9.95
48 | COc1cccc(C(=O)Cn2nc3n(CCC(C)C)c(=O)c4sccc4n3c2=O)c1 | -5.88
49 | O=c1n(Cc2nc(-c3ccc(OC(F)(F)F)cc3)no2)nc2ccc(-c3ccccc3)nn12 | -5.47
50 | COc1ccc(NC(=O)Cn2nc3c(N4CCOCC4)nccn3c2=O)c(OC)c1 | -1.5
51 | Cc1ccc(NC(=O)Cn2nc3c(Sc4ccccc4)nc4ccccc4n3c2=O)cc1C | -4.65
52 | Cc1ccc(Oc2nc3ccccc3n3c(=O)n(CC(=O)Nc4ccccc4C(F)(F)F)nc23)cc1 | 1.07
53 | COc1ccc(NC(=O)c2ccc3nn(CC(=O)N4CCN(c5ccccc5)CC4)c(=O)n3c2)cc1 | -9.19
54 | CCc1ccccc1Sc1nccn2c(=O)n(CC(=O)Nc3ccc(Br)cc3)nc12 | 1.96
55 | CCCCn1c(=O)c2sccc2n2c(SCc3cccc(C(F)(F)F)c3)nnc12 | -8.66
56 | CCc1ccccc1Sc1nccn2c(=O)n(CC(=O)Nc3ccc(C)cc3C)nc12 | -10.9
57 | CCCN(C)c1nccn2c(=O)n(CC(=O)Nc3cccc(SC)c3)nc12 | -2.46
58 | CCC(Sc1nnc2c(=O)n(-c3cccc(OC)c3)ccn12)C(=O)Nc1cc(OC)ccc1OC (stereo not given) | -13.69
59 | Cc1cc(C)cc(Nc2nc(C)cc3nn(CC(=O)NCc4ccco4)c(=O)n23)c1 | -6.71
60 | Cc1ccc(Sc2ccc3nn(CC(=O)Nc4ccc(F)c(Cl)c4)c(=O)n3n2)cc1 | 0.26

Row | SMILES | Inhibition [%]
61 | Cc1ccc(Oc2nccn3c(=O)n(CC(=O)Nc4ccc(C)cc4Br)nc23)cc1 | -2.42
62 | N#Cc1ccc(NC(=O)Cn2nc3c(SCc4ccc(Cl)cc4)nccn3c2=O)cc1 | -2.23
63 | Cc1cccc(C)c1NC(=O)Cn1nc2c(Sc3ccccc3)nccn2c1=O | -13.17
64 | CCOC(=O)c1ccc(NC(=O)Cn2nc3c4cc(-c5ccc(C)c(C)c5)nn4ccn3c2=O)cc1 | -8.53
65 | COc1ccc(NC(=O)CSc2nnc3ccc(C(=O)Nc4cccc(F)c4)cn23)cc1 | 3.37
66 | CC(C)CCn1c(=O)c2sccc2n2c(=O)n(Cc3ccccc3Cl)nc12 | 1.09
67 | Cc1ccc(NC(=O)Cn2nc3c(Sc4cccc(F)c4)nccn3c2=O)cc1F | 1.14
68 | O=C(Cn1nc2c(N3CCOCC3)nccn2c1=O)NCc1cc(F)cc(F)c1 | -4.76
69 | CCc1nnc2c(SCC(=O)Nc3ccc4c(c3)OCCO4)nc3ccccc3n12 | 3.84
70 | COc1ccc(NC(=O)Cn2nc3nc(N4CCOCC4)ccn3c2=O)cc1Cl | -5.98
71 | O=C(Cn1nc2c(N3CCOCC3)nccn2c1=O)NCc1ccc(F)cc1 | 0.87
72 | COc1cccc(CN(c2cc(F)cc(F)c2)S(=O)(=O)c2ccc3nnc(C)n3c2)c1 | -9.84
73 | CCC(C)NC(=O)c1ccc2c(=O)n(C3CC3)c3nn(CC(=O)NC(C)C)c(=O)n3c2c1 (stereo not given) | -2.07
74 | Cc1cccc(Oc2nc3ccccc3n3c(=O)n(CC(=O)Nc4cccc(C#N)c4)nc23)c1C | -5.56
75 | Cc1ccc(-c2ccc3nn(Cc4ccc(N5CCCC5=O)cc4)c(=O)n3n2)cc1 | -5.45
76 | COc1cccc(Sc2nc3ccccc3n3c(=O)n(CC(=O)Nc4c(C)cc(C)cc4C)nc23)c1 | -6.13
77 | Cc1ccc(NC(=O)Cn2nc3c4cc(-c5ccc(C)c(C)c5)nn4ccn3c2=O)c(C)c1 | -22.36
78 | O=C(Cn1nc2ccc(-c3ccccc3)nn2c1=O)Nc1ccc(F)cc1 | -4.86
79 | CCN(C(=O)CSc1nnc2c3cc(-c4ccc(OC)cc4)nn3ccn12)c1ccccc1 | -0.03
80 | Cc1ccccc1-c1noc(Cn2nc3ccc(-c4ccccc4)nn3c2=O)n1 | -7.81

From ChEMBL document CHEMBL4513146, “CO-ADD screening of Karazin Kharkiv National University (Ukraine) compounds”
